# Measured values published in the supplement of paper PMC11417369.
# The full ranking holds about 25,000 sequences; the median of “ln(normalized median fluorescence intensity)” is about 6.7, and the highest 2% start at about 10. Many of the other results were omitted from the sample, so the highest values are more common in it than they were.
# Test system: PfHDP1 homeodomain (GST-tagged)
# Assay: gcPBM binding intensity (ln(normalized median fluorescence intensity)); higher = stronger DNA binding
# Method in brief: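 DNA-binding domains from P. falciparum, fused to GST and produced in E. coli, were put on an Agilent 4 × 180k double-stranded probe array for 1 h in 1× PBS holding 1% milk, 0.2 mg/ml BSA, 0.5% salmon testes DNA and 0.03% Triton X-100. Probes were primer-extended, 36 bp long and drawn from intergenic genomic regions, with negative controls included. After Alexa488 anti-GST antibody detection and a 488 nm scan, binding intensity was set as the highest Masliner-normalised natural-log median intensity across replicate spots of either probe orientation.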
row,Sequence,gcPBM binding intensity (ln)
1,ATCATATTTTTATGTGTGCACTTTTTTTTTTTTTTT [GTGCAC_site9555],8.73
2,GTTTACATCATTCTGGTGCAAAAAAAAAAAAAAATA,10.5
3,CATATAGATTTGTTCACACACACACTAAAAAAAAAA [CACACA_site7212],6.7
4,AATATAAACAGACACACACACATATAGATTTATATT [CACACA_site7382],6.8
5,TTATTATAAATGTTTTGTACGTACATCCGAAAATAA [XGTACX_site2175],6.57
6,ATATATGTAACATATTGTACATATATGTATGTATGT [XGTACX_site3281],6.97
7,ATAACAAAAATCCTTGTGCACTATTTTAATAGAGTC,10.5
8,TATATATATATTTTTGCACACATTTTTTAAGGTACA [CACACA_site2145],10.3
9,TCCTTTCAACCATATATAATGACATGTACTCAAAAA [GTGCAC_negctrl_site417],6.77
10,AGGAACAATATATTTGCACACAAAAAATATATATTT [CACACA_site3316],10.4
11,TACATAAACATTTATACACACATTATAAATACATAT [CACACA_site4386],6.74
12,TCGTACTTGTATTATGCACACATATAATTAAACATA [CACACA_site9089],10.5
13,AATAGCTAGCTGTGCACACAAACATATTTTCCAAAT [CACACA_site880],10.3
14,TATTTAAATGGATGCACACATGCATTAAATAAAATA [CACACA_site3433],8.59
15,GTATATCACACATTTGCATGTTGTCAATAGTTTATC [TGCATGCA_site134],6.93
16,TCTACTATTATATATTGTACAAATGATACTTATATT [XGTACX_site1819],6.61
17,AAAAAAAAAAAAAAAGGTACAGTAAAAAATTCCTCT [XGTACX_site5947],6.46
18,TAGACAAAATATAATGCACACTATTATTTTTATTTA [CACACA_site5508],10.4
19,TAAATTAAAAAAAAAAACAAAAAAAAAGCAACAAAA [CACACA_negctrl_site1318],6.62
20,AAAATCATTCCAAAGACATGCATTTTGCAAATAAAA [TGCATGCA_site461],9.22
21,ATTTTCTTTCTATGCACACGCACGTATTTGCACCCA [CACACA_site3350],10.9
22,GTTTACTAATATTGCACACGAATATGAAAAAGAGAA [CACACA_site2897],10.6
23,TATAAATACATACATACACACATATATATATATATT [CACACA_site6116],6.81
24,ATTTGTATATACATATGTACACATGTAGGCTCATAA [XGTACX_site1709],6.92

row,Sequence,gcPBM binding intensity (ln)
1,CTTTTTTTTTGATGTTGTACATATATATTATATAAT [XGTACX_site1321],6.9
2,AAAGGAAAAAAAAGCACACACAATATTACTTGAAAT [CACACA_site2588],6.9
3,TTATAATTTTAATGTGCACACAATTAAAATATTATA [CACACA_site5172],10.2
4,AGCTCTTGTCATTTTGCACACACACCGGTATAGGTT [CACACA_site5654],10.4
5,AATATATCAAAAATGATGACATAAATATATTAATTT [GTGCAC_negctrl_site530],6.13
6,AATAATATTAACACACGTACAAAAGCAAACAACCAA [XGTACX_site7410],7.16
7,ATATATATATAGTGCACACTTAAGAATATAAAGAGG [CACACA_site1151],10.7
8,CAATATATTATATGGGTGCAAACCACATATAAATAA,8.55
9,GCATCATTTATTTGCACACCTATTATATACTTTTTA [CACACA_site2098],10.7
10,TGTGCATAATTTTGTGCACACCACGCTAATAATTTT [CACACA_site2915],11.5
11,TATATATATATGTGCACACATAAAGATATTATTTTT [CACACA_site3733],10.1
12,TTTATATTTAAAAGGATGCACTACAAATTCTAAATA,7.36
13,TTACATATTTTCATTTGTACATATTCATTTTTTTTC [XGTACX_site6988],6.47
14,TATATAAAGATATATACACACAAAAAAAAAAAAAAA [CACACA_site6778],6.32
15,AAAAAAAAAAAAAAAAGTACAAAAATATATATGCAT [XGTACX_site8392],6.48
16,AATGAGGATATATACACACATACATTAAAAAAATAT [CACACA_site1849],6.67
17,TATATATATGAGTATACACACCTGATAAAGGTATAT [CACACA_site5462],6.87
18,GCTAAACAATAGTTTGCACACAATTTAAATATATAT [CACACA_site193],10.3
19,GAAAAATATATTCTGGTGCATGAATAAAATCATAAA,9.33
20,ATATATTTATTTTGTGCACACAACGCAAACCTTTTA [CACACA_site3508],11.3
21,TTTTATTTTTTATTTGCACACAATATGTAAAAAAAT [CACACA_site2927],10.6
22,ATCATATTTATATTGGTGCATTATGCATGAAATTTA [GTGCAC_site9571],10.6
23,AAAAAATAATAAATCACACATATTATATATATATAT [CACACA_site5838],8.94
24,AGAATTAAAAACAGTTGTACAAAAAGTTGTATAAAT [XGTACX_site411],7.41

row,Sequence,gcPBM binding intensity (ln)
1,TTTTTATCAAATAAATGTACACATATTAAATGAAAT [XGTACX_site555],6.6
2,GTATATAATTTATGTGCACACACTCCTATTTTTAGC [CACACA_site49],11.1
3,CAAAATATTTTTATAACACACATATATATAATGTGC [CACACA_site4767],6.52
4,GAGTGAAATATGCAAACACACACGAGAAAAATGTAT [CACACA_site3196],7.15
5,AATTTAATATAATGCACACATAAAAAAAAAAAAAAA [CACACA_site123],10.5
6,TAATATTATTATTTTACACACTTTTTTCCTTTTATC [CACACA_site2457],6.61
7,TCGTATATGGATTTTGCACACAATTATAATTTAAAT [CACACA_site868],10.8
8,TATTAATGCAAATGTTATATGTGCATACATAAATGT [CACACA_negctrl_site790],10.9
9,ATATTATATAAATACACACACACATGCATGCACATA [CACACA_site4236],10.3
10,GAAATAATTTCATATACACACATATACATACATACA [CACACA_site1358],7.13
11,TATGTATGTTAGTGTGCACACATAAATATTATATAT [CACACA_site9121],11.1
12,CTTATTTTGTTATAAGTGCATTTTTTAAAATTTCTT,8.33
13,TTTTTTATTTTGTGCACACACATAAAAATATAAATA [CACACA_site6497],11.4
14,ATTTTTTTTTTTTTTTTTTTTTTTTTTTTTTTTTTT [CACACA_negctrl_site1364],7.45
15,AAAAAATTAATAAAAACACACAAAAAAAATAAACAA [CACACA_site1907],6.94
16,ATATTTTATTATATAGGTACACATAATTTCATGTAA [XGTACX_site415],6.34
17,TTATAAAAGAAAAAAAAAAAAAAAAAAAAAAAAAAA [CACACA_negctrl_site1006],6.11
18,TTTTCTCTAAAAAGGTGTACAACTAATAATGCACTG [XGTACX_site6074],10.6
19,GCACTAAAAAAATAAACACACAGATTTATATAATAT [CACACA_site1381],6.5
20,ACTATATTTCATAACAGTACATATTCCTGAAACATC [XGTACX_site4924],6.43
21,ATAATATTCGAGTGTGCACACAAACATACATATATA [CACACA_site3396],11.1
22,TAATAAATAAAAACATGTACATATATACATATATGT [XGTACX_site485],6.35
23,ATGATATGCAATTTAGTGCATAACAAAATTGGTATA,10.5
24,ATATATTTTTTAAACACACACATAAATATTTGTGTA [CACACA_site2879],6.8

row,Sequence,gcPBM binding intensity (ln)
1,TATTATATATCAAAATGTACATTAATTTGAGTAATT [XGTACX_site5434],6.37
2,AGGATATAAAGTTGTGCATGTCAAGTGCACCGTATT [TGCATGCA_site451],10.2
3,ATTTTACATATTTGCACACATATATTTATATACATA [CACACA_site854],10.6
4,TGTTTTTAAAAATATACACACACAGATATTATATAT [CACACA_site8162],6.73
5,TTTTTAAAATTTTTAAAAATATTATGTTAAATATAT [CACACA_negctrl_site415],6.29
6,ATAATATTATACTTTGCACACATCTGAAATGACATA [CACACA_site3952],10.4
7,AGTAGTCTGGAGAAAAGTACACAGTATCTGGTAACA [XGTACX_site2034],6
8,TTTATGCACGCGTGCACACACATATGAAAAAAGGTA [CACACA_site3315],11
9,TACATTTTTATTTTTACACACATATTTATTTATATA [CACACA_site6609],7.06
10,ATGCATATGTTTATTGCACACACCAAAAAGAAAACA [CACACA_site403],9.25
11,GCAAGGTCCACACTGGTGCATTAAAAATAAAATATA [GTGCAC_site9956],10.4
12,TCTTTCTAAAGATGTAGTACAAAATAAATATAATAT [XGTACX_site6564],6.87
13,AAAAGGAAGATATATACACACATACAAATATTTATA [CACACA_site7093],6.71
14,ATAAACAAAAAAAAAAAATATATCAATATATATATA [CACACA_negctrl_site299],8.7
15,TACACATAATATAATGCATGTGTGATGTATGTTTAA [TGCATGCA_site697],6.56
16,CATAAATTAATAGTCACACACGTATTTTTTATATAT [CACACA_site2526],6.16
17,TAATAATATATTTGTAGTACACAATTTTTTATAACT [XGTACX_site3951],6.34
18,AGACCTTTAATTTGTGTGCACATAATTAGTGTACAT [GTGCAC_site9434],10.7
19,TTTTTTTTTTTTTTTGTGCACAATTATTTCAATTTT [GTGCAC_site9884],10.2
20,AGCTCTTGTCATTTTGCACACACACCCGTATAGGTT [CACACA_site3056],10.3
21,ATATTATACGCATATGTGCGCATACATTTTTTTGCA [GTGCAC_site9540],7.53
22,TACACCCATAGACACACACACACGCATAAAAAAAAA [CACACA_site8428],6.85
23,GTTCTAATATATTGCACACGTAAAAATATAGGTAAT [CACACA_site886],10.6
